Measurements taken from PubChem BioAssay AID1159580 (chemical genetic matrix, 2015).
Values joined by “and” are separate entries in the source; they are usually repeats but may differ in a detail not shown here. Equal entries are not always repeated. Out of some 5,500 compounds screened, about 2,000 (36%) were called active. Another 18% or so got no clear call; they are omitted. Cut-off read from the data, not from the text of the source: active = normalized growth mostly below about 0.91 (no sharp cut-off); inconclusive = no clear call, values can overlap the other calls; inactive = mostly above about 0.92. The list shows a part of the results.

Experiment: chemical genetic growth profiling, strain panel (AID 1159580);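 note: tested at 20 µM; growth read once vehicle control cultures reached saturation at 30 °C; 1 = growth at the plate median or of vehicle wells; lower values mean less growth of the strain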
Conditions: S. cerevisiae deletion strains, growth OD

Measured: normalized growth

CNC[C@H](O)c1cccc(O)c1
inactive: locus YAL013W, strain DEP1, active compounds read low 1.01 | locus YAL021C, strain ccr4, active compounds read low 0.979 | locus YAL026C, strain drs2, active compounds read low 0.997 | locus YAL030W, strain snc1, active compounds read low 0.986 | locus YBL061C, strain skt5, active compounds read low 0.988 | locus YBR009C, strain hhf1, active compounds read low 0.995 | locus YBR021W, strain FUR4, active compounds read low 1 | locus YBR023C, strain chs3, active compounds read low 0.986 | locus YBR171W, strain sec66, active compounds read low 0.98 | locus YBR229C, strain ROT2, active compounds read low 1.01 | locus YBR231C, strain swc5, active compounds read low 0.967 | locus YBR279W, strain paf1, active compounds read low 0.991 | locus YCL011C, strain gbp2, active compounds read low 1 | locus YCL016C, strain dcc1, active compounds read low 0.983 | locus YCL029C, strain bik1, active compounds read low 1.02 | locus YCL069W, strain vba3, active compounds read low 0.991 | locus YCR088W, strain abp1, active compounds read low 0.986 | locus YDL005C, strain med2, active compounds read low 0.968 | locus YDL035C, strain GPR1, active compounds read low 1.01 | locus YDL040C, strain nat1, active compounds read low 0.984 | locus YDL074C, strain BRE1, active compounds read low 1.01 | locus YDL101C, strain DUN1, active compounds read low 1.01 | locus YDL134C, strain PPH21, active compounds read low 1.01 | locus YDL185W, strain tfp1, active compounds read low 1.02 | locus YDL192W, strain arf1, active compounds read low 1.02 | locus YDR001C, strain nth1, active compounds read low 0.991 | locus YDR069C, strain doa4, active compounds read low 0.982 | locus YDR101C, strain arx1, active compounds read low 1.02 | locus YDR137W, strain rgp1, active compounds read low 0.966 | locus YDR150W, strain NUM1, active compounds read low 1.01 | locus YDR159W, strain sac3, active compounds read low 0.981 | locus YDR162C, strain NBP2, active compounds read low 1.01 | locus YDR195W, strain ref2 0.91 | locus YDR297W, strain sur2, active compounds read low 0.981 | locus YDR318W, strain mcm21, active compounds read low 1.02 | locus YDR334W, strain swr1, active compounds read low 0.982 | locus YDR335W, strain msn5, active compounds read low 0.99 | locus YDR388W, active compounds read low 1.01 | locus YDR392W, strain spt3, active compounds read low 1 | locus YDR502C, strain sam2, active compounds read low 1.01 | locus YEL003W, strain gim4, active compounds read low 0.989 | locus YEL037C, strain rad23, active compounds read low 0.984 | locus YEL061C, strain CIN8 (second series), active compounds read low 0.99 | locus YEL061C, strain CIN8, active compounds read low 1.01 | locus YER015W, strain faa2, active compounds read low 0.969 | locus YER016W, strain bim1, active compounds read low 0.981 | locus YER110C, active compounds read low 1.02 | locus YER111C, strain swi4, active compounds read low 0.988 | locus YER155C, strain BEM2 (second series), active compounds read low 0.953 | locus YER155C, strain BEM2, active compounds read low 1 | locus YER167W, strain BCK2, active compounds read low 1.01 | locus YFR010W, strain ubp6, active compounds read low 0.976 | locus YGL078C, strain dbp3, active compounds read low 1.01 | locus YGL086W, strain mad1, active compounds read low 1 | locus YGL167C, strain pmr1, active compounds read low 0.983 | locus YGL173C, strain kem1, active compounds read low 0.955 | locus YGL227W, strain vid30, active compounds read low 0.971 | locus YGL240W, strain doc1, active compounds read low 0.95 | locus YGL248W, strain PDE1, active compounds read low 1 | locus YGL253W, strain hxk2, active compounds read low 1.01 | locus YGR078C, strain PAC10, active compounds read low 0.996 | locus YGR135W, strain pre9, active compounds read low 1 | locus YGR229C, strain SMI1, active compounds read low 0.992 | locus YGR252W, strain gcn5, active compounds read low 0.989 | locus YHR013C, strain ard1, active compounds read low 0.982 | locus YHR027C, strain rpn1, active compounds read low 0.99 | locus YHR030C, strain SLT2, active compounds read low 1 and 1.01 | locus YHR079C, strain IRE1 (second series), active compounds read low 1.02 | locus YHR079C, strain IRE1, active compounds read low 1.03 | locus YHR094C, strain hxt1, active compounds read low 1.02 | locus YHR129C, strain ARP1, active compounds read low 1.01 | locus YHR142W, strain chs7, active compounds read low 1 | locus YHR200W, strain rpn10, active compounds read low 1.02 | locus YIL066C, strain RNR3, active compounds read low 1.01 | locus YIL073C, strain SPO22, active compounds read low 1.04 | locus YIL125W, strain kgd1, active compounds read low 1.01 | locus YIR030C, strain dcg1, active compounds read low 1.01 | locus YJL092W, strain hpr5, active compounds read low 0.977 | locus YJL095W, strain BCK1 (second series), active compounds read low 0.98 | locus YJL095W, strain BCK1, active compounds read low 1.01 and 1.02 | locus YJL115W, strain asf1, active compounds read low 0.976 | locus YJL129C, strain trk1, active compounds read low 0.977 | locus YJL134W, strain LCB3, active compounds read low 1 | locus YJL154C, strain vps35, active compounds read low 0.987 | locus YJL164C, strain tpk1, active compounds read low 0.985 | locus YJL166W, strain qcr8, active compounds read low 0.956 | locus YJL168C, strain set2, active compounds read low 1.02 | locus YJL187C, strain SWE1 (second series), active compounds read low 1.01 | locus YJR043C, strain POL32, active compounds read low 0.996 | locus YJR066W, strain TOR1, active compounds read low 0.969 | locus YJR075W, strain HOC1, active compounds read low 1
